This is part of a sample that, as a whole, favours compounds with a hit. Of some 79,000 tested, about 15% had one in any assay. A number with no mark means an inactive call. Calls of active or inactive are those of the source. Cut-off read from the data, not from the text of the source: active = growth inhibition above about 70%; inactive = the rest.
Assays:
[1] = NCI Yeast Anticancer Drug Screen. Data for the rad50 strain (AID 155);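 note: 0% = growth of vehicle-only cultures of the same strain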; conditions: S. cerevisiae rad50 strain growth inhibition, stronger effect = higher value; at 50.0 µM unless noted
In short: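 Genetically altered yeast (DNA repair pathway); compound treatment; growth inhibition vs vehicle ctrl.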

[2] = NCI Yeast Anticancer Drug Screen. Data for the mec2-1 strain (AID 157); conditions: S. cerevisiae mec2-1 strain, stronger effect = higher value; at 50.0 µM unless noted
In short: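 Growth inhibition is read against vehicle-treated controls after compound exposure of the mec2-1 yeast strain, which is defective in DNA damage repair or cell cycle control.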

[3] = NCI Yeast Anticancer Drug Screen. Data for the sgs1 mgt1 strain (AID 161);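 note: 0% = growth of cultures given vehicle only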; conditions: S. cerevisiae sgs1 mgt1 strain, stronger effect = higher value; at 50.0 µM unless noted
In short: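 Growth of a repair-deficient yeast mutant was monitored after compound treatment and expressed as inhibition relative to vehicle-treated cultures.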

[4] = NCI Yeast Anticancer Drug Screen. Data for the cln2 rad14 strain (AID 165);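 note: 0% = growth equal to vehicle treated cultures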; conditions: S. cerevisiae cln2 rad14 strain, stronger effect = higher value; at 50.0 µM unless noted
In short: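 Growth inhibition, relative to vehicle-treated controls, is the read-out. The test organism is a yeast strain with defined genetic alterations, cln2 rad14.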

[5] = NCI Yeast Anticancer Drug Screen. Data for the bub3 strain (AID 167); conditions: S. cerevisiae bub3 mutant strain, stronger effect = higher value; at 50.0 µM unless noted
In short: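 Yeast carrying a defined mutation is treated with each compound, and growth is compared with that of vehicle-exposed cells to give inhibition.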

[6] = NCI Yeast Anticancer Drug Screen. Data for the mlh1 rad18 strain (AID 175); conditions: S. cerevisiae mlh1 rad18 strain growth inhibition, stronger effect = higher value; at 50.0 µM unless noted
In short: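 Cells of a genetically altered yeast strain, deficient in DNA damage repair, were treated with compound. Their growth was then compared with that of vehicle-treated cultures to give inhibition.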

With `O=S1(=O)C(=C(c2ccccc2)c2ccccc2)S(=O)(=O)c2ccccc21` the growth inhibition [1] was 39.7%, the growth inhibition [2] was 13.3% and the growth inhibition [3] was 13.9%. The growth inhibition [4] was 23.9%, the growth inhibition [5] was -6.55% and the growth inhibition [6] was 29.1%.
Compound `CC(C)C1=CCC2C(=C1)CCC1C(C)(N=C=O)CCCC21C` (stereo unspecified) has a growth inhibition [1] of -28.6%, a growth inhibition [2] of -10.1% and a growth inhibition [3] of -7.7%. It also gave a growth inhibition [4] of -51.8%, a growth inhibition [5] of 38.8% and a growth inhibition [6] of -4%.
For `CC(C)C1CO[C@]2(C)CCC(=O)N12` (stereo partly specified), the growth inhibition [1] was 4.6%, the growth inhibition [2] was 11.9% and the growth inhibition [3] was -2.6%. For the same compound, the growth inhibition [4] was 13.8%, the growth inhibition [5] was 6.3% and the growth inhibition [6] was 9.95%.
For `S=C(NC1CCCCC1)SSSSC(=S)NC1CCCCC1`, the growth inhibition [1] was 15.7%, the growth inhibition [2] was 5% and the growth inhibition [3] was 22.2%. The growth inhibition [4] was 9.55%, the growth inhibition [5] was 13.9% and the growth inhibition [6] was 20.2%.
Compound `OC1(c2cccnc2)c2ccccc2Oc2ccccc21` has a growth inhibition [1] of -11.8%, a growth inhibition [2] of 7.25% and a growth inhibition [3] of 0.7%. The growth inhibition [4] was -28.1%, the growth inhibition [5] was -3.7% and the growth inhibition [6] was -8.2%.
Work on `CCN(c1ccccc1)S(=O)(=O)C(C)S(=O)(=O)N(CC)c1ccccc1` yielded a growth inhibition [1] of -1.05%, a growth inhibition [2] of -10.5% and a growth inhibition [3] of -1.2%. The growth inhibition [4] was -19.8%, the growth inhibition [5] was 2.2% and the growth inhibition [6] was -6.85%.
For `Nc1nc(-c2cc(Br)ccc2N=NN2CCCCC2)nc2ccc(Br)cc12`, the growth inhibition [1] was 82.2% (active), the growth inhibition [2] was 37.2% and the growth inhibition [3] was 79.5% (active). The growth inhibition [4] was 46%, the growth inhibition [5] was 22.3% and the growth inhibition [6] was 70.8% (active).
For `CSc1c(C)n2c3c(cccc13)CCC2`, the growth inhibition [1] was -9.7%, the growth inhibition [2] was -6.6% and the growth inhibition [3] was -3.8%. For the same compound, the growth inhibition [4] was -36.7%, the growth inhibition [5] was 1.35% and the growth inhibition [6] was 3.3%.
With `OCCCCCCCl` the growth inhibition [1] was -28.8%, the growth inhibition [2] was -24.8% and the growth inhibition [3] was -11.6%. For the same compound, the growth inhibition [4] was -6.65%, the growth inhibition [5] was -3.05% and the growth inhibition [6] was 3.6%.
In the case of `CCCCCCCC(=O)Nc1cccc(O)c1`, the growth inhibition [1] is reported as 4.8%, the growth inhibition [2] is reported as -6.95% and the growth inhibition [3] is reported as -11.7%. For the same compound, the growth inhibition [4] was -34.9%, the growth inhibition [5] was -6.3% and the growth inhibition [6] was -6.15%.
Work on `CCOC(=O)c1oc2cc(O)ccc2c(=O)c1-c1ccc(OC)c(OC)c1` yielded a growth inhibition [1] of 5.95%, a growth inhibition [2] of -1.7% and a growth inhibition [3] of 16.3%. It also gave a growth inhibition [4] of 3.45%, a growth inhibition [5] of 4.65% and a growth inhibition [6] of 11.8%.
`CC(O)c1cccc(NC(=O)NC2CCCCC2)c1` (stereo unspecified) showed a growth inhibition [1] of -2.55%, a growth inhibition [2] of 28.1% and a growth inhibition [3] of 10.8%. For the same compound, the growth inhibition [4] was -6.1%, the growth inhibition [5] was 29.4% and the growth inhibition [6] was 27.8%.
With `CCSC(SCC)C(NC(C)=O)C(O)C(O)C(O)CO` (stereo unspecified) the growth inhibition [1] was 28.7%, the growth inhibition [2] was 3.45% and the growth inhibition [3] was 3.7%. It also gave a growth inhibition [4] of 12.7%, a growth inhibition [5] of 15.2% and a growth inhibition [6] of 21.4%.
With `Cc1cc2ccccc2c(N=Cc2cc(Br)cc(Br)c2O)c1C#N` the growth inhibition [1] was 59.8%, the growth inhibition [2] was 87.5% (active) and the growth inhibition [3] was 96.8% (active). The growth inhibition [4] was 60.2%, the growth inhibition [5] was 83.8% (active) and the growth inhibition [6] was 97.8% (active).
`COc1ccc(/C=C2\N=C(c3ccc([N+](=O)[O-])cc3)OC2=O)cc1OC` showed a growth inhibition [1] of -5.35%, a growth inhibition [2] of -2.75% and a growth inhibition [3] of -14.8%. It also gave a growth inhibition [4] of -15.5%, a growth inhibition [5] of 0.25% and a growth inhibition [6] of -17.1%.
`NC1CCC(C2CCC(N)CC2)CC1` (stereo unspecified) gave a growth inhibition [1] of 17.1%, a growth inhibition [2] of 20.6% and a growth inhibition [3] of 3.7%. The growth inhibition [4] was -53%, the growth inhibition [5] was -6.45% and the growth inhibition [6] was -13.7%.
Compound `Cn1cc(Cc2ccccc2)c(=O)[nH]c1=O` has a growth inhibition [1] of 6.25%, a growth inhibition [2] of -4.4% and a growth inhibition [3] of 2.05%. It also gave a growth inhibition [4] of -34.6%, a growth inhibition [5] of -4.85% and a growth inhibition [6] of 7.6%.
With `CC(C)NS(=O)(=O)OCC(O)(CC(Cl)(Cl)Cl)c1ccccc1` (stereo unspecified) the growth inhibition [1] was 23.8%, the growth inhibition [2] was 4.2% and the growth inhibition [3] was 16.9%. For the same compound, the growth inhibition [4] was 21.9%, the growth inhibition [5] was 11.7% and the growth inhibition [6] was 38.7%.
With `Cc1cccc(CO)c1NC(=O)NCCCl` the growth inhibition [1] was -0.4%, the growth inhibition [2] was -12.2% and the growth inhibition [3] was -4.55%. The growth inhibition [4] was -32.2%, the growth inhibition [5] was -17.9% and the growth inhibition [6] was 3.25%.
`CC(=O)OC1CC(n2cc(F)c(=O)[nH]c2=O)OC1CO` (stereo unspecified) showed a growth inhibition [1] of 7.95%, a growth inhibition [2] of 12.2% and a growth inhibition [3] of -10.4%. For the same compound, the growth inhibition [4] was -17%, the growth inhibition [5] was -0.45% and the growth inhibition [6] was 2.5%.
For `O=Cc1c[nH]c2ccc(F)cc12`, the growth inhibition [1] was 9.85%, the growth inhibition [2] was -19.4% and the growth inhibition [3] was 20.6%. For the same compound, the growth inhibition [4] was 14.3%, the growth inhibition [5] was 19.9% and the growth inhibition [6] was 23.4%.

— PubChem BioAssay (NCI)
